Where “and” joins values, the source holds several entries; their conditions need not be identical. Identical values can stand only once. Calls of active or inactive are those of the source.

Assay [1] has as its system Plasmodium falciparum Sir2 (PF13_0152, Sir2A). Nature of the assay: Plasmodium falciparum Sir2A binding compounds – biochemical, small-molecule microarray, 635 nm fluorescence, primary screen (AID 1098).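 Further: score merges spot fluorescence intensity with its signal-to-noise ratio.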 The conditions noted are these: fluorescence 635 nm, higher = more signal.
The nature of assay [2]: probe aDKK1 binding to arrayed compounds – biochemical, biotinylated probe, 635/667 nm fluorescence, primary screen (AID 1099).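 Further: score merges 667nm spot fluorescence with signal to noise across triplicate slides; reference of the scale not given here.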 As to conditions: small-molecule microarray, higher = more signal.
A short description of assay [3]: probe aCHRDL2 binding to arrayed compounds – biochemical, biotinylated probe, 635/667 nm fluorescence, primary screen (AID 1100). As to conditions: small-molecule microarray, higher = more signal.
A short description of assay [4]: change in splice reporter luminescence, either direction, cell-based, HEK293, spliceosome inhibition project, primary screen (AID 1101).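 Further: HEK293 cells carrying a splicing-competent luciferase reporter gene; test concentration not given here.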 As to conditions: HEK293 splicing luciferase reporter, 24 h, higher = more signal, called active from +8 up or from −8 down. For orientation: Reporter assays use an easily measured gene product as a stand-in for the process of interest.

For assay [5], the target named is Fibroblast growth factor 10 (Homo sapiens) (UniProt O15520). Nature of the assay: compounds binding fibroblast growth factor 10 – biochemical, small-molecule microarray, 635 nm fluorescence, primary screen (AID 1102). As to conditions: FGF10 binding, fluorescence 635 nm, higher = more signal.
Fibroblast growth factor 10 (Homo sapiens), sequence (O15520 whole entry, looked up): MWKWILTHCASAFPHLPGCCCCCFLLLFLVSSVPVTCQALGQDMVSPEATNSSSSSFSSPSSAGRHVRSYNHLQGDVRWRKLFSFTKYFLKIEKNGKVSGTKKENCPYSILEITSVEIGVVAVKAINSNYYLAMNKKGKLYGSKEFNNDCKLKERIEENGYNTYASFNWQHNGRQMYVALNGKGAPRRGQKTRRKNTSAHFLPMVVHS
For assay [6], the system named is glycogen synthase kinase-3 (GSK3A per assay name; protocol says GSK3B). Nature of the assay: compounds binding glycogen synthase kinase-3 – biochemical, small-molecule microarray, 635 nm fluorescence, GSK3A, primary screen (AID 1103). Further: the record names both GSK3A and GSK3B. The conditions noted are these: fluorescence 635 nm, higher = more signal.
Assay [7] addresses Epidermal growth factor receptor (Homo sapiens) (UniProt P00533). Nature of the assay: compounds binding epidermal growth factor receptor – biochemical, small-molecule microarray, 635 nm fluorescence, primary screen (AID 1104).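 Further: score merges 667 nm emission intensity with spot signal to noise over triplicate slides.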 As to conditions: EGFR binding, higher = more signal.
The target in assay [8] is Follistatin-related protein 3 (Homo sapiens) (UniProt O95633). The assay can be described thus: compounds binding follistatin-related protein 3 – biochemical, small-molecule microarray, 635 nm fluorescence, primary screen (AID 1105).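 Further: score merges emission near 667 nm and signal to noise per printed spot across three slides.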 As to conditions: FSTL3 binding, higher = more signal.
Follistatin-related protein 3 (Homo sapiens), sequence (O95633 whole entry, looked up): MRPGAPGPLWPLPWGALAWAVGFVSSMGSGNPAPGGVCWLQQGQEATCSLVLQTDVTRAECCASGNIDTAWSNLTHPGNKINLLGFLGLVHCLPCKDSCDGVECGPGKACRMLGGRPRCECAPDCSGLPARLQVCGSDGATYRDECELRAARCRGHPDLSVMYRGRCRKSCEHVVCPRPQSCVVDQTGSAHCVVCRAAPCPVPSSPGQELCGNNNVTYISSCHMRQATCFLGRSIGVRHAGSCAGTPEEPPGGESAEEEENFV
The target of assay [9] is Dickkopf-related protein 1 (Homo sapiens) (UniProt O94907). The assay can be described thus: small molecules binding DKK1 protein – biochemical, small-molecule microarray, 635 nm fluorescence scan, primary screen (AID 1106).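 Further: score merges emission near 667 nm with signal to noise over three replicate slides.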 The conditions noted are these: higher = more signal.
Dickkopf-related protein 1 (Homo sapiens), sequence (O94907 whole entry, looked up): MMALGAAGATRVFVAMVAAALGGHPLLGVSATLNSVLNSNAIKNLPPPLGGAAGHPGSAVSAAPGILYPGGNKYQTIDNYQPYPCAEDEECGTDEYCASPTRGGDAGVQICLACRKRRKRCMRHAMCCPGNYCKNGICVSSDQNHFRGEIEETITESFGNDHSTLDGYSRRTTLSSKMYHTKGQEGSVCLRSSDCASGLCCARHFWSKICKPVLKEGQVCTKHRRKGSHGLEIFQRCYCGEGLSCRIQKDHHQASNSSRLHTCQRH
Assay [10] relates to Inhibin beta A chain (activin A). Nature of the assay: small molecules binding activin A – biochemical, small-molecule microarray, 635 nm fluorescence scan, primary screen (AID 1107).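 Further: mouse activin A protein probed at 4.33 µg/mL on printed slides; score merges bound-protein fluorescence near 667 nm with spot signal-to-noise.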 The conditions noted are these: INHBA, higher = more signal.

Epidermal growth factor receptor (Homo sapiens), sequence (P00533 whole entry, looked up): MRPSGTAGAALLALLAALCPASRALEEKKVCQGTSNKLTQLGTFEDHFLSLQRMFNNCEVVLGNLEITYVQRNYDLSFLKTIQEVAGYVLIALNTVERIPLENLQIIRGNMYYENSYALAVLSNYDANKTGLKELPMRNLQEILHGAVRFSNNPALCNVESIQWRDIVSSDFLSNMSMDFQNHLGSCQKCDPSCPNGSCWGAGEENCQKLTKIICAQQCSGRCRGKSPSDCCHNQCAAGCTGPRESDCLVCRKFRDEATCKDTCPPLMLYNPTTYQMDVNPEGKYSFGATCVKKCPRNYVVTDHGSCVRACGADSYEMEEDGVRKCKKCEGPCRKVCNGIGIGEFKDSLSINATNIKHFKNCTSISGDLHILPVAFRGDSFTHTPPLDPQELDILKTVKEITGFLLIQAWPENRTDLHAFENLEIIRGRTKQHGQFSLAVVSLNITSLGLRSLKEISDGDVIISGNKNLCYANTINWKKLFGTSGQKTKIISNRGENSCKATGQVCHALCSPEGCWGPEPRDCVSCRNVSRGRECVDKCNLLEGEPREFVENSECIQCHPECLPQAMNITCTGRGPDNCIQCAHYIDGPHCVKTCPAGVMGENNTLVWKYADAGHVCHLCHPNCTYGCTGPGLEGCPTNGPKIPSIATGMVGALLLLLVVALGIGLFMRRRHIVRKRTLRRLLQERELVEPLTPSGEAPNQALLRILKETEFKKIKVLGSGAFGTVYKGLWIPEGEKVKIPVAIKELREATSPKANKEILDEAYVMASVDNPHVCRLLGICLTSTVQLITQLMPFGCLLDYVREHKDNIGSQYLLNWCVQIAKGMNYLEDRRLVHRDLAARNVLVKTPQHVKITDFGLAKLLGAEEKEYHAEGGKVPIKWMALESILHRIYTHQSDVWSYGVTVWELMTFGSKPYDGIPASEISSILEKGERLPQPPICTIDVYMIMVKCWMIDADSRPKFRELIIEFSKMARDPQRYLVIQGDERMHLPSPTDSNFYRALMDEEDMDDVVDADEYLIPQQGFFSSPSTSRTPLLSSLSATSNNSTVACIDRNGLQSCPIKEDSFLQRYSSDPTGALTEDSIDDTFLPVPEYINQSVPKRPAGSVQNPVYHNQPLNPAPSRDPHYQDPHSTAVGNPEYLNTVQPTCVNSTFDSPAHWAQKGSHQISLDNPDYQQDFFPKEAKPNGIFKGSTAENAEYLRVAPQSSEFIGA

As to `CCOC(=O)c1ccc(NC(=O)O[C@H]2[C@H](OC(=O)Nc3ccccc3)[C@@H](OC(=O)Nc3ccccc3)[C@@H](OC)O[C@@H]2CO)cc1`, the composite z-score in assay [1] is 1.54 and 1.64; in assay [2] it was 1; in [3] it was 0.861 and 0.911; in assay [5], 1.13 and 1.42; in assay [6], 1.24 and 1.34; in assay [7] it was 0.329 and 0.0234. Also, the composite z-score in assay [8] was 1.34 and 1.42; in assay [9] it was 0.414 and 0.17; in [10], 0.375 and 0.563. In addition, the z-score in assay [4] is 1.59 (inactive) and -0.984 (inactive).
Regarding `C=CCN(C(=O)C1N(c2c(Cl)cccc2CO)C(=O)C2C(C(=O)O)C3C=CC21O3)C(C)(C)C` (stereo not given), the composite z-score in assay [1] is 0.769 and -1.57; in assay [2], -0.525 and -0.241; in assay [3], -0.269 and 0.798; in assay [5], -0.788 and -1.43; in assay [6] it was -1.39 and -0.911; in assay [7], -1.85 and -0.913. Besides, the composite z-score is -0.332 and 0.322 in [8]; -2.02 and -2.22 in assay [9]; -0.918 and -0.985 in assay [10]. For the same molecule, in [4], the z-score is -0.859 (inactive) and -1.07 (inactive).
As to `CC(CO)N1C(=O)[C@@H]2C3C(=O)OCCC=C[C@H]3OC23C=CCN(c2ccc(Cl)cc2)C(=O)[C@@H]13` (stereo not given in full), the composite z-score was 1.13 and 1.84 in assay [1]; -0.0514 and 0.0818 in assay [2]; 0.574 and 0.715 in assay [3]; -1.16 and 0.322 in assay [5]; -1.61 and -0.251 in assay [6]; -0.911 and -0.867 in [7]. Besides, the composite z-score in [8] was -1.14 and -0.558; in [9], -1.33 and -0.412; in [10] it was 0.137 and 0.88. Besides, in assay [4], the z-score is 0.14 (inactive) and 0.899 (inactive).
In the case of `C=CCN(C(=O)C1N(CCOCCO)C(=O)C2C(C(=O)O)C3C=CC21O3)C(C)(C)C` (stereo not given), the composite z-score in assay [1] is 1.73 and -1.59; in assay [2], -0.128 and -0.31; in assay [3], 0.867 and 0.619; in assay [5], -1.8 and -1.24; in assay [6], -1.76 and -0.852; in assay [7] it was -2.23 and -1.56. For the same molecule, the composite z-score is -2.47 and -1.69 in [8]; -2.47 and -1.32 in [9]; -1.84 and -3.28 in [10]. For the same molecule, the z-score in assay [4] was -0.235 (inactive) and 0.32 (inactive).
Regarding `CC(CO)N1C(=O)[C@@H]2C3C(=O)OCCC=C[C@H]3OC23C=CCN(Cc2ccccc2)C(=O)[C@@H]13` (stereo not given in full), the composite z-score in assay [1] was 1.15 and 0.52; in assay [2], -0.2 and -0.173; in assay [3] it was 0.139 and 0.407; in assay [5], -0.602 and -0.115; in assay [6], -0.491 and -0.648; in assay [7], -0.91 and -1.81. Also, the composite z-score in assay [8] was -0.771 and -1.06; in assay [9], -1.02 and -0.657; in assay [10] it was 1.24 and -0.563. In addition, the z-score in assay [4] is -0.379 (inactive) and -0.024 (inactive).
Turning to `C=CCN(Cc1ccccc1)C(=O)C1N(c2c(Cl)cccc2CO)C(=O)C2C(C(=O)O)C3C=CC21O3` (stereo not given), the composite z-score is -1.57 and -0.0019 in assay [1]; 0.059 and 0.175 in assay [2]; 0.845 and 1.19 in [3]; -0.944 and -1.32 in assay [5]; -1.84 and -1.45 in [6]; -1.91 and -1.77 in assay [7]. For the same molecule, the composite z-score in assay [8] was -1.61 and -2.46; in assay [9], -2.28 and -1.9; in [10] it was -0.934 and -2.5. The z-score in [4] was -2.02 (inactive) and -0.804 (inactive).
Turning to `COc1ccc(COC(=O)NN=C2C[C@@H](O)[C@@H](O)[C@@H]3[C@@H]4C(=O)N(C(C)(C)C)C(=O)[C@@H]4CC[C@H]23)cc1`, the composite z-score was 0.871 in [1]; -0.325 in assay [2]; -0.25 in assay [3]; 0.589 in assay [5]; 0.241 in [6]; -0.0313 in [7]. Also, the composite z-score was 0.121 in assay [8], -0.116 in assay [9] and -0.786 in assay [10]. Moreover, in [4], the z-score was -0.544 (inactive).
On to `C[C@@]1([C@@H](NC(=O)Cc2ccccc2)c2ccc(-c3ccccc3)cc2)C[C@H]1C1CCCCC1`, for which the composite z-score in assay [1] was 0.334 and 0.359 and 0.301; in [2], 1.14 and 1.83 and -0.112; in [3] it was 0.775 and 1.08 and 0.538; in assay [5] it was 0.543 and 0.838 and 0.0825; in assay [6], 0.271 and 0.234 and 0.826; in assay [7], -0.0372 and 0.289 and -0.265. The composite z-score in assay [8] is -0.008 and -0.172 and 0.156; in [9], -0.193 and -0.286 and -0.719; in assay [10] it was 1.3 and 1.08 and 0.556. Also, in assay [4], the z-score was -4.09 (inactive) and -1.68 (inactive) and 0.868 (inactive).
In the case of `CCOC(=O)[C@@H]1CC2O[C@]23C[C@@H]1C(=O)N1CCC[C@@H]1[C@H]3O[Si](C)(C)C(C)(C)C` (stereo not given in full), the composite z-score is -0.494 and -0.107 in assay [1]; -0.557 and -0.234 in assay [2]; -0.645 and -0.63 in assay [3]; -0.438 and 0.433 in assay [5]; -0.755 and 0.491 in [6]; -0.133 and -0.303 in assay [7]. For the same molecule, the composite z-score is -0.937 and 0.184 in assay [8]; 0.389 and 0.364 in assay [9]; 0.456 and 0.999 in [10]. Also, in [4], the z-score is 0.559 (inactive) and 0.577 (inactive).
As to `C=CCN(CCCCC)C(=O)C1N(CCOCCO)C(=O)C2C(C(=O)O)C3C=CC21O3` (stereo not given), the composite z-score in assay [1] was 0.128 and 1.72; in [2], -0.344 and -0.208; in [3], 0.77 and 0.925; in assay [5], -1.48 and -1.61; in [6], -1.97 and -0.615; in assay [7], -1.74 and -1.79. The composite z-score is -1.54 and -1.58 in [8]; -2.58 and -3.23 in assay [9]; -1.97 and -1.95 in assay [10]. Moreover, the z-score in [4] was 0.8 (inactive) and 1.24 (inactive).
For `CO[C@H]1COC(=O)CC=C[C@H](C)[C@H](OC)COC(=O)[C@@H](C)COC(=O)CC=C[C@@H]1C`, the composite z-score in assay [1] is 0.402 and 0.0429; in [2], -0.629 and -0.472; in assay [3], -1.1 and -1.05; in assay [5] it was 0.415 and 0.242; in assay [6] it was 0.594 and 0.65; in assay [7], 0.752 and 0.715. The composite z-score was 0.969 and 0.59 in assay [8]; 1.23 and 0.743 in assay [9]; 1.02 and 0.17 in assay [10]. Besides, in assay [4], the z-score is -0.0265 (inactive) and -0.282 (inactive).
Turning to `C=C[C@@H](OC)[C@H](O)c1ccc(OC)c(O)c1`, the composite z-score is -1.12 and 0.402 in assay [1]; -0.42 and -0.521 in [2]; -0.6 and -0.0832 in [3]; 0.146 and -0.514 in assay [5]; -0.374 and -0.669 in assay [6]; 0.526 and -1.08 in assay [7]. Besides, the composite z-score in assay [8] is 0.878 and -0.9; in [9] it was 0.131 and -0.539; in [10], 1.27 and -0.492. Moreover, the z-score in assay [4] is -0.984 (inactive) and -1.14 (inactive).
Turning to `COC(=O)[C@@]1(Cc2ccc(OC)cc2)[C@H]2c3cc(C(=O)N(C)C)n(Cc4ccc(O)c(OC)c4)c3C[C@H]2CN1C(=O)c1ccccc1`, the composite z-score is 1.17 and 1.27 in assay [1]; 0.714 and 0.773 in assay [2]; 1.08 and 0.94 in assay [3]; 0.113 and 1.15 in assay [5]; 0.568 and -0.198 in assay [6]; -0.14 and -0.143 in assay [7]. The composite z-score in assay [8] is 0.418 and 0.592; in assay [9], -0.529 and -0.128; in assay [10] it was 0.876 and 0.416. Also, the z-score in assay [4] was -2.55 (inactive) and -2.51 (inactive).
On to `CCCC[C@@H]1CN2[C@H](c3ccc(Br)cc3)[C@@H](C)CC[C@H]2C(=O)O1`, for which the composite z-score in [1] is 0.186 and 0.254; in assay [2], -0.385 and -0.192; in assay [3] it was -0.492 and -0.707; in assay [5], 0.124 and 0.115; in assay [6] it was 0.0093 and -0.0119; in assay [7] it was 0.283 and 0.308. Moreover, the composite z-score in assay [8] was -0.427 and -0.351; in [9], 0.407 and -0.117; in assay [10] it was 0.574 and 0.485. Also, in assay [4], the z-score was -0.475 (inactive) and 0.405 (inactive).
